Holding throughout (assay): DAPPL (digital affinity profiling via proximity ligation, sequencing); 10 mM Tris-HCl pH 7.5, 50 mM NaCl, 1 mM DTT, 4% glycerol, room temperature, 30 min; GST-TFs on glutathione beads, 16-mer random dsDNA library, 0.1% formaldehyde crosslink after washing; high values mean tight binding
One test has as its target T1, FEV (Homo sapiens, UniProt Q99581 1-238).
T1 sequence: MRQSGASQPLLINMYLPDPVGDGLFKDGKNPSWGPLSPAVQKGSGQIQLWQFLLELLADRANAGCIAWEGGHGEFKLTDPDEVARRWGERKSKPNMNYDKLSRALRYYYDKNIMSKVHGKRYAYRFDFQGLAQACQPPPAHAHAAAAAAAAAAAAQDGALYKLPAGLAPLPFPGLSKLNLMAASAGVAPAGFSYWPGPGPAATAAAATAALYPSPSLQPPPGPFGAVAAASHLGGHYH
To be noted: protein: recombinant; tags: N-terminal GST; dsDNA, one strand shown. In a few lines: (§1)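 Human transcription factors were made in yeast as GST fusions, captured on glutathione beads and barcoded with DNA. With a tag-only sample included, the pool was incubated with 200 nmole of a random double-stranded 16-mer DNA library in Tris/NaCl/DTT/glycerol buffer at room temperature for 30 min, then crosslinked with 0.1% formaldehyde after washing, ligated by proximity, amplified and sequenced. For binding signal, each hexamer's read frequency for a factor is divided by its frequency for the tag-only sample.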

In another test the target is ETV5 (Homo sapiens, UniProt P41161 1-510). The settings on record: protein: recombinant; tags: N-terminal GST; dsDNA, one strand shown. In a few lines:
as §1

Another test has as its target HSF1 (Homo sapiens, UniProt Q00613 1-529). The settings on record: protein: recombinant; tags: N-terminal GST; chain copies: 3; dsDNA, one strand shown. Put shortly:
as §1

The next test concerns the target T2, SPIC (Homo sapiens, UniProt Q8N5J4 1-248).
T2 sequence: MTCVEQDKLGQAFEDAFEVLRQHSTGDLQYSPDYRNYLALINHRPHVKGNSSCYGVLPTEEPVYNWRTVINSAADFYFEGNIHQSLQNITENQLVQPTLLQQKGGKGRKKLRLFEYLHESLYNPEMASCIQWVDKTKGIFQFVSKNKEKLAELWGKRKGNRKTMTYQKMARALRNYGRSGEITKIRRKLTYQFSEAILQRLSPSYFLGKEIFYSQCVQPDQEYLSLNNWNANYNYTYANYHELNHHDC
The settings on record: protein: recombinant; tags: N-terminal GST; dsDNA, one strand shown. In a few lines: as §1

The next test deals with ELF4 (Homo sapiens, UniProt Q99607 1-663). To be noted: protein: recombinant; tags: N-terminal GST; dsDNA, one strand shown. In a few lines: as §1
Sequence of ELF4 (Q99607 whole entry): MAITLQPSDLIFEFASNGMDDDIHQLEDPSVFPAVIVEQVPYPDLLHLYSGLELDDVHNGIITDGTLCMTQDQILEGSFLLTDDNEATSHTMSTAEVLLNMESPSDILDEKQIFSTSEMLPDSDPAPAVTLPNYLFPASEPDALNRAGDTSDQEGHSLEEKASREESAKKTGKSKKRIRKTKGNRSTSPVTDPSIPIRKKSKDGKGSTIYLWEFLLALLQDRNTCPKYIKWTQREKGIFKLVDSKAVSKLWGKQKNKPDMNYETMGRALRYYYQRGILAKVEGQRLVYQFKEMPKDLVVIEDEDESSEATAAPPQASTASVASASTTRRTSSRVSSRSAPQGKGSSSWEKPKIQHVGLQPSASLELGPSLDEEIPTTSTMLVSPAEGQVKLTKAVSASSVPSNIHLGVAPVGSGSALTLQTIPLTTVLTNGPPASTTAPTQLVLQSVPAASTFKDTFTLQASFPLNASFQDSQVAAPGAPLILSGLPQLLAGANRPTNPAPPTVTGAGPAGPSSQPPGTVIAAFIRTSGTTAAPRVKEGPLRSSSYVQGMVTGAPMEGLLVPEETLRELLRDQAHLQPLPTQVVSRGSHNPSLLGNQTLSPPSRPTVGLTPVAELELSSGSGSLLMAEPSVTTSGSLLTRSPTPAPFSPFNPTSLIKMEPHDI
For a further test, the target named is T3, ELK4 (Homo sapiens, UniProt P28324-2 1-405).
T3 sequence: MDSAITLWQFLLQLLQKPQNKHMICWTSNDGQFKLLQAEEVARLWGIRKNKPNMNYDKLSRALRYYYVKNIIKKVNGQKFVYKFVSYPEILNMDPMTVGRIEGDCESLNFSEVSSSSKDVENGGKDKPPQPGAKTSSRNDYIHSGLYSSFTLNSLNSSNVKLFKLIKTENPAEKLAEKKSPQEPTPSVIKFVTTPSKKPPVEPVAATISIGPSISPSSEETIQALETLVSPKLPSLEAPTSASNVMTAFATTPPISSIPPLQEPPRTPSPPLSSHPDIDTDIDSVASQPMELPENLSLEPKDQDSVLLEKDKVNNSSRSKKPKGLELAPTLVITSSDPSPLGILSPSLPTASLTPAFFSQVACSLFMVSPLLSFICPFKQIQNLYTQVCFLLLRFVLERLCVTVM
The settings on record: protein: recombinant; tags: N-terminal GST; dsDNA, one strand shown. Put shortly: as §1

For the next test, the target named is T4, ETV2 (Homo sapiens, UniProt O00321 1-342).
T4 sequence: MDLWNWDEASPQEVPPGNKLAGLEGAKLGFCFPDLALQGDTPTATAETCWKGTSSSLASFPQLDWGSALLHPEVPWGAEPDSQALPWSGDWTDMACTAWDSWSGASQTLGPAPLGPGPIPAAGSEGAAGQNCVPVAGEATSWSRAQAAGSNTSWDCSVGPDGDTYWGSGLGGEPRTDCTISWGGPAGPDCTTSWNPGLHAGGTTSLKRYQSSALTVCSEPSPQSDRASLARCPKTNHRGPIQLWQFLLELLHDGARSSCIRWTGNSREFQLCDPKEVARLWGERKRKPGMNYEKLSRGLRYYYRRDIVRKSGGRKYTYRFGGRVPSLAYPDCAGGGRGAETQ
The settings on record: protein: recombinant; tags: N-terminal GST; dsDNA, one strand shown. In a few lines: as §1

Another test concerns the target T5, ELF3 (Homo sapiens, UniProt P78545 1-371).
T5 sequence: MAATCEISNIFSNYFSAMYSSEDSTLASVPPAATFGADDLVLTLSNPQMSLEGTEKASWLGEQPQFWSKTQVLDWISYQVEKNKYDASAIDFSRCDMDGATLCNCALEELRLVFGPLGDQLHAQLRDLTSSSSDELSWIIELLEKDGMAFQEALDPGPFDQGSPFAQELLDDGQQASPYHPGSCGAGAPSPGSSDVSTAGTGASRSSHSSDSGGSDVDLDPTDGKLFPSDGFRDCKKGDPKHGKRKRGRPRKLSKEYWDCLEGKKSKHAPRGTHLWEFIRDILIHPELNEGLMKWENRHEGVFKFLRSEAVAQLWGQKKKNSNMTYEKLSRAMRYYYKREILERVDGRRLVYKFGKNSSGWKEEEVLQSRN
The settings on record: protein: recombinant; tags: N-terminal GST; dsDNA, one strand shown. In a few lines:
as §1

The target of the next test is CRX (Homo sapiens, UniProt O43186 1-299). To be noted: protein: recombinant; tags: N-terminal GST; dsDNA, one strand shown. In a few lines: as §1
Sequence of CRX (O43186 whole entry): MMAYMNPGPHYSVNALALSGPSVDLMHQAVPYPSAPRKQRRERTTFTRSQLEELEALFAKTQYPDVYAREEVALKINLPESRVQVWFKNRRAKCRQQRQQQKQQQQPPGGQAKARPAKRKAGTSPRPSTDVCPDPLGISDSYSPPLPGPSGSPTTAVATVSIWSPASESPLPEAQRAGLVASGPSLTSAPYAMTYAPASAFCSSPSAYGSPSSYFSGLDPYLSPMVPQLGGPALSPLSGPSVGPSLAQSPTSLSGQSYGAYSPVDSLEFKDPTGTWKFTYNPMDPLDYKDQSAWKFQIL
The next test has as its target ETV1 (Homo sapiens, UniProt P50549 1-477). The settings on record: protein: recombinant; tags: N-terminal GST; dsDNA, one strand shown. In a few lines:
as §1

A further test concerns the target T6, ERF (Homo sapiens, UniProt P50548 1-548).
T6 sequence: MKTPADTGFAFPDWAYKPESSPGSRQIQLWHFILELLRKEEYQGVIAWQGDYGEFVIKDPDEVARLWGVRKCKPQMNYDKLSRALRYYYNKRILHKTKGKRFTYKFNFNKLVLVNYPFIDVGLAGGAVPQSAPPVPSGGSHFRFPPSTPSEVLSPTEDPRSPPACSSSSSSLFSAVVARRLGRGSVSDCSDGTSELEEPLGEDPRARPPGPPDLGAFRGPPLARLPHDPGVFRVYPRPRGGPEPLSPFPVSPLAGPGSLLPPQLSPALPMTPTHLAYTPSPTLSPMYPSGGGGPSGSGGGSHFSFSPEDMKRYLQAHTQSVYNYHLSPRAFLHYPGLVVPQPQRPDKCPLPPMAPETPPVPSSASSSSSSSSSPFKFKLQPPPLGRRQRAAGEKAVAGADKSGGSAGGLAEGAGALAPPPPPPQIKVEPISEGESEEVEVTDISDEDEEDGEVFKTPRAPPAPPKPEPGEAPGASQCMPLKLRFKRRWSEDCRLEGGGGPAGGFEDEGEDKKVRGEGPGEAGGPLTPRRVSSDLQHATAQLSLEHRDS
To be noted: protein: recombinant; tags: N-terminal GST; dsDNA, one strand shown. Put shortly: as §1

A further test has as its target T7, ETV3L (Homo sapiens, UniProt Q6ZN32 1-361).
T7 sequence: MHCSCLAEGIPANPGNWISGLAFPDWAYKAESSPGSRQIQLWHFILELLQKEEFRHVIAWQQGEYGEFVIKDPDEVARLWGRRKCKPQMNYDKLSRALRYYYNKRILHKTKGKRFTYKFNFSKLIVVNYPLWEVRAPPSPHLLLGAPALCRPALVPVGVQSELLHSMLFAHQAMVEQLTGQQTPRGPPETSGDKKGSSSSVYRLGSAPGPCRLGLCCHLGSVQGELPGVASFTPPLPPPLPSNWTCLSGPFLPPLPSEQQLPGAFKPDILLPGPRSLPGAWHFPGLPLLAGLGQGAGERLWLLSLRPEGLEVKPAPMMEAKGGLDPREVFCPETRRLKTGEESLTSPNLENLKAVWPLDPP
The settings on record: protein: recombinant; tags: N-terminal GST; dsDNA, one strand shown. Put shortly: as §1

A further test has as its target T8, ETS2 (Homo sapiens, UniProt P15036 1-469).
T8 sequence: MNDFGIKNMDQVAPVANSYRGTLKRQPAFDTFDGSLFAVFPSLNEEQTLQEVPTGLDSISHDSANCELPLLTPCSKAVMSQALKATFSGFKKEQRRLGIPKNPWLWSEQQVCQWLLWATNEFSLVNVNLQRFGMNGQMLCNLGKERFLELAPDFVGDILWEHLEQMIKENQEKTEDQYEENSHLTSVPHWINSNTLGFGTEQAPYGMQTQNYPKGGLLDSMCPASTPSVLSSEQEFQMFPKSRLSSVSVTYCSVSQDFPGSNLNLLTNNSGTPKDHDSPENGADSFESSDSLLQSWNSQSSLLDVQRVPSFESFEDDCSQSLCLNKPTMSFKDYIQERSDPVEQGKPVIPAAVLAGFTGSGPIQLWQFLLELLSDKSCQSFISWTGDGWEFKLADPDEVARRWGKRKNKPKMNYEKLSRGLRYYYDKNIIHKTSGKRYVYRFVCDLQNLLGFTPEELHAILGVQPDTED
To be noted: protein: recombinant; tags: N-terminal GST; dsDNA, one strand shown. In a few lines:
as §1

The next test addresses T9, SPDEF (Homo sapiens, UniProt O95238 1-335).
T9 sequence: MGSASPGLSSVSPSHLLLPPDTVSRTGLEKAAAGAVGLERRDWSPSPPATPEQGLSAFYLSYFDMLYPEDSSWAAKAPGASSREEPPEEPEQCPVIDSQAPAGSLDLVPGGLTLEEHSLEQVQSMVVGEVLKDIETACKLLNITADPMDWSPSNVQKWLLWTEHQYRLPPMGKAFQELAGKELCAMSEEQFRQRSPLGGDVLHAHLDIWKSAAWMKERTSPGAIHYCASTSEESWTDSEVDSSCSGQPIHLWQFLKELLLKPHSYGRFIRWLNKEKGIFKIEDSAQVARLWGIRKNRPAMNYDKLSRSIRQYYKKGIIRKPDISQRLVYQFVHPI
The settings on record: protein: recombinant; tags: N-terminal GST; dsDNA, one strand shown. Put shortly: as §1

The next test has as its target T10, ETV7 (Homo sapiens, UniProt Q9Y603 1-341).
T10 sequence: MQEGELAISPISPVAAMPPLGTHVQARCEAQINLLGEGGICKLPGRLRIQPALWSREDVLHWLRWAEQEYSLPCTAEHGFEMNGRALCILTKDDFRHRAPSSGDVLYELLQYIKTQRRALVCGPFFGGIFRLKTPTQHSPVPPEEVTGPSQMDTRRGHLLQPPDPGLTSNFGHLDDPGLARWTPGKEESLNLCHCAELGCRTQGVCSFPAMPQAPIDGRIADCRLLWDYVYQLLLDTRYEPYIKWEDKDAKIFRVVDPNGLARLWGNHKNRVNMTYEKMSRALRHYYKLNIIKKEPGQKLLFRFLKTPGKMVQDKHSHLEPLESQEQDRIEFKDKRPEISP
To be noted: protein: recombinant; tags: N-terminal GST; dsDNA, one strand shown. Put shortly:
as §1

For another test, the target named is T11, ELF5 (Homo sapiens, UniProt Q9UKW6-2 1-255).
T11 sequence: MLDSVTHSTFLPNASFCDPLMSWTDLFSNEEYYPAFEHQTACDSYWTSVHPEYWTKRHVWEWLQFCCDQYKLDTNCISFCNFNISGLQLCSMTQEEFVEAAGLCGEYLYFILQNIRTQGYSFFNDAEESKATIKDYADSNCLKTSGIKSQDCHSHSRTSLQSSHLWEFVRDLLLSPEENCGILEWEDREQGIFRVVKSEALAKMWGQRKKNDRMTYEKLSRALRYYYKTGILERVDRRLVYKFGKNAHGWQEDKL
The settings on record: protein: recombinant; tags: N-terminal GST; dsDNA, one strand shown. In a few lines: as §1

The target in a further test is T12, ETV3 (Homo sapiens, UniProt P41162-2 1-143).
T12 sequence: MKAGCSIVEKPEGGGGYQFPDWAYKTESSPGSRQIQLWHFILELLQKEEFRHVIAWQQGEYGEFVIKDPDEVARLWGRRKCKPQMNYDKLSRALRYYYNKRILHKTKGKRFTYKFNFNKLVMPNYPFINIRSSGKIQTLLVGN
To be noted: protein: recombinant; tags: N-terminal GST; dsDNA, one strand shown. Put shortly:
as §1

The next test concerns the target ETV6 (Homo sapiens, UniProt P41212 1-452). To be noted: protein: recombinant; tags: N-terminal GST; dsDNA, one strand shown. Put shortly:
as §1

Sequence of ETV5 (P41161 whole entry): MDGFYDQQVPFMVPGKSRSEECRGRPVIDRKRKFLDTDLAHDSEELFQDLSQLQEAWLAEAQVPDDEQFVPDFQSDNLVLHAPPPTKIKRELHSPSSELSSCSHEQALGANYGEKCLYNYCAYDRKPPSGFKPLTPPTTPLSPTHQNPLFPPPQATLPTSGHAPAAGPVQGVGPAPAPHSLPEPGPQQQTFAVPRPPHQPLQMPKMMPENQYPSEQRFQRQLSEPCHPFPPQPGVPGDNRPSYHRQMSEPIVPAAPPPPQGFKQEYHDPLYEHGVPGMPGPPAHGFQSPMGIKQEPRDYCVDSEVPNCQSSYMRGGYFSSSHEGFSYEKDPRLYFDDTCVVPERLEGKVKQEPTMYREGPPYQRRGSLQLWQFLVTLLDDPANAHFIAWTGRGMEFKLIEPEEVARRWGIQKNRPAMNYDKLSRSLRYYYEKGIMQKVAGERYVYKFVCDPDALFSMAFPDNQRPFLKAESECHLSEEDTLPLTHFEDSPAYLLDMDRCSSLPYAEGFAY
Sequence of ETV6 (P41212 whole entry): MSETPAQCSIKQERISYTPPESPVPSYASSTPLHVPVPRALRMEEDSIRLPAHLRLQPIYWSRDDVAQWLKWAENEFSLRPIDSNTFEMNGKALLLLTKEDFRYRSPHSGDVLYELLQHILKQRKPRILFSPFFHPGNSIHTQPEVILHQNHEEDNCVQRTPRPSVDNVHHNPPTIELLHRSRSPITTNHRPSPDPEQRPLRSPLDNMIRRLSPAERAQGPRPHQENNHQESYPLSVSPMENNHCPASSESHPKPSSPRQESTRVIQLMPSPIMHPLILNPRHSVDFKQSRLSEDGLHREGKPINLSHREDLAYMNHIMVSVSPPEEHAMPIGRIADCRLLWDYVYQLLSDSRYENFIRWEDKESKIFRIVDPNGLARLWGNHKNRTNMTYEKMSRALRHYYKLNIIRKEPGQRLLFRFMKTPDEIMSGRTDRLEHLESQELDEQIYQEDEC
Sequence of ETV1 (P50549 whole entry): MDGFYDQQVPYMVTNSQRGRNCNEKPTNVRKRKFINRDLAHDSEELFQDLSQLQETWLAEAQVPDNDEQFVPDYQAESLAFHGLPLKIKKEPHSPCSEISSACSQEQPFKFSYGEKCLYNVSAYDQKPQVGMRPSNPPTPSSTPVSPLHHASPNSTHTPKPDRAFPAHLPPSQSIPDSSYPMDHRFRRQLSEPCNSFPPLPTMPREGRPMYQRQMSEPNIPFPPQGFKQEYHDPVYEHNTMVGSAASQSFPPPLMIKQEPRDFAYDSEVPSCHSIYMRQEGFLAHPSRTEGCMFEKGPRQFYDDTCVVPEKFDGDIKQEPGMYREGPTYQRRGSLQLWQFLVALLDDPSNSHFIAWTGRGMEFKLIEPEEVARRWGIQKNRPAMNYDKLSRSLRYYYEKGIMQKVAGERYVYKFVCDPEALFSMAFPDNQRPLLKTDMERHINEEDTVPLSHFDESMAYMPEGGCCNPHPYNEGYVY
Sequence of HSF1 (Q00613 whole entry): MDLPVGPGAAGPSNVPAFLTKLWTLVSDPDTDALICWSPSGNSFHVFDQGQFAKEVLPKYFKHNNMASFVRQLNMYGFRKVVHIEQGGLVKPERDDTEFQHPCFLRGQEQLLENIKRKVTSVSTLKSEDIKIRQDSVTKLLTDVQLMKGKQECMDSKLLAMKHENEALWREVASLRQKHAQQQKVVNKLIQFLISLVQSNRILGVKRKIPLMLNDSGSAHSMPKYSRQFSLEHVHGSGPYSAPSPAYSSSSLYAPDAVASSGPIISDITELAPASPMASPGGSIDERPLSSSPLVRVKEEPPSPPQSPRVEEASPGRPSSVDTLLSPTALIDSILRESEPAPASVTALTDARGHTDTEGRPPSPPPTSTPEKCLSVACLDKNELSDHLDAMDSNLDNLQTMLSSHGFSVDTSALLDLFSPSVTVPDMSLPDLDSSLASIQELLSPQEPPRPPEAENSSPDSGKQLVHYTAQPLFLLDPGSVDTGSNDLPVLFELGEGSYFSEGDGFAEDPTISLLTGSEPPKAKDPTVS

As for TAAAGT, the binding signal with FEV is 1.1 fold enrichment (6-mer frequency, TF over GST control); with ETV5 it was 1.13 fold enrichment (6-mer frequency, TF over GST control); with HSF1 it was 1.37 fold enrichment (6-mer frequency, TF over GST control); with SPIC, 1.13 fold enrichment (6-mer frequency, TF over GST control); in the test with ELF4, 1.13 fold enrichment (6-mer frequency, TF over GST control); in the test with ELK4, 1.27 fold enrichment (6-mer frequency, TF over GST control). In addition, the binding signal with ETV2 is 1.11 fold enrichment (6-mer frequency, TF over GST control); with ELF3, 1.13 fold enrichment (6-mer frequency, TF over GST control); with CRX it was 1.75 fold enrichment (6-mer frequency, TF over GST control); with ETV1 it was 1.21 fold enrichment (6-mer frequency, TF over GST control); in the test with ERF it was 1.09 fold enrichment (6-mer frequency, TF over GST control); with ETV3L, 1.29 fold enrichment (6-mer frequency, TF over GST control). Further, the binding signal is 1.22 fold enrichment (6-mer frequency, TF over GST control) with ETS2; 1.15 fold enrichment (6-mer frequency, TF over GST control) with SPDEF; 1.25 fold enrichment (6-mer frequency, TF over GST control) in the test with ETV7; 1.17 fold enrichment (6-mer frequency, TF over GST control) in the test with ELF5; 1.18 fold enrichment (6-mer frequency, TF over GST control) with ETV3; 1.09 fold enrichment (6-mer frequency, TF over GST control) with ETV6.

The values are drawn from PMC7862700, “An all-to-all approach to the identification of sequence-specific readers for epigenetic DNA modifications on cytosine”.
